Data taken from PubChem BioAssay.
A number with no mark means an inactive call. The source made the active and inactive calls.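 How the source made its calls: active means viability at or under a set limit in both replicates, limit being median viability minus 3 SD (cut at about 48% in these data, passing the limit was not always enough); inconclusive means at or under the limit in just one replicate; inactive means at or above the limit in both replicates.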

assay: H69AR cell proliferation blockers – human, duplicate replicates, primary screen (AID 580); conditions: H69AR lung tumor cells viability, ATP luminescence, 72 h; at 10 µM; active compounds read low;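 further: 100% = mean luminescence of untreated wells and 0% = no signal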

Point of comparison: O=S(=O)(Nc1ccc(Cc2ccncc2)cc1)N1CCCC1, viability 92.4%. Against it:
- CCn1c(=O)cc(OCC(=O)NCCCN2CC(C)CC(C)C2)c2ccccc21 (stereo not given) — lower, 74.7%
- Nn1c(SCC(=O)Nc2ccc3c(c2)OCO3)nnc1C1CC1 — higher, 94.2%
- CCOP(=O)(c1ccc(N(C)C)cc1)C(O)c1ccccc1OC (stereo not given) — higher, 98.7%
- COc1ccc(C(=O)N2CCSC2=S)cc1OC — lower, 82.1%
- O=c1c2nnn(Cc3ccccc3)c2ncn1-c1ccccc1 — higher, 108%
- CCOc1ccc(NC(=O)CN(C)S(=O)(=O)c2cccs2)cc1 — higher, 93.9%
- O=c1[nH]c(SCc2cc(=O)n3ccccc3n2)nc2c1CCC2 — lower, 85.2%
- Cc1ccc(O)c(NC(=O)COc2cc(C)ccc2C)c1 — lower, 89.4%
- CCOc1cc(C2c3c(n[nH]c3C)C(=O)N2c2ccc(Br)cc2)ccc1O (stereo not given) — lower, 72.9%
- Cc1cc(NC(=O)CSc2ccc(Cl)cc2)no1 — lower, 61%
- CC(C)[C@H](NC(=O)NC1CCCC1)C(=O)O — higher, 104%
- CCOC(=O)c1[nH]c2ccc(OC)cc2c1NC(=O)CCN1CCC(C)CC1 — higher, 96.8%
- CCc1nc(C)c(-c2ccccc2)c(=O)[nH]1 — higher, 113%
- CN(C)c1ccc(NC(=O)CSCc2nc3c(nnn3Cc3ccc(F)cc3)c(=O)[nH]2)cc1 — higher, 94%
- COc1ccc(C2CC(=O)c3cnc(NC(=O)c4ccccc4OC)nc3C2)c(OC)c1 (stereo not given) — lower, 87%
- Cc1cnc(NC(=O)CSc2nc3ccccc3c(=O)[nH]2)s1 — higher, 93.3%
- CCCOc1ccc(OCCSc2ncccn2)cc1 — higher, 102%
- Cc1nnc(C)c2c(C)n(-c3ccc(Br)cc3)c(C)c12 — higher, 104%
- COC(=O)c1cc(O)c(OCc2ccccc2)c(O)c1 — higher, 94.3%
- O=C(c1ccc(Br)o1)N(c1ccc(Br)cc1)C1C=CS(=O)(=O)C1 (stereo not given) — lower, 87%
- Cc1nn(-c2ccccc2)c(C)c1C(=O)OCC(=O)c1c(N)n(CC(C)C)c(=O)n(C)c1=O — lower, 77.8%
- CC(=O)N1CCc2cc(S(=O)(=O)NC(C(=O)NCc3ccccc3)C(C)C)ccc21 (stereo not given) — higher, 102%
- N#CC1=C(N)Oc2n[nH]c(-c3cccs3)c2C1c1cccs1 (stereo not given) — lower, 83.8%
- Cc1cc(C(=O)CN2C(=O)c3ccccc3C2=O)c(C)n1Cc1cccs1 — lower, 86.3%
- CCc1nnc(NC(=O)C2CCCN2S(=O)(=O)c2ccc(C)cc2)s1 (stereo not given) — higher, 117%
- COC(=O)C1=C(C)C(c2cccs2)NC(=O)N1C (stereo not given) — higher, 95.3%
- CCOC(=O)CSc1nnc([C@H](C)NC(=O)OC(C)(C)C)o1 — higher, 106%
- O=C1CC(N2CCN(c3ccc(Cl)c(Cl)c3)CC2)C(=O)N1 (stereo not given) — higher, 107%
- CCC(C)(C)n1nnnc1C(c1ccncc1)N1CCN(c2cccc(OC)c2)CC1 (stereo not given) — lower, 85.3%
- COc1cccc(C(=O)OCn2nnc3ccccc3c2=O)c1 — higher, 114%
- O=C(O)CCc1ccc(-c2ccc(F)cc2)n1CC(=O)O — higher, 98%
- COC(=O)c1ccccc1S(=O)(=O)N(CCCO)Cc1cc2c(C)ccc(C)c2[nH]c1=O — lower, 79.3%
- COC(=O)c1ccc(-c2ccc(CNCC(O)c3ccccc3)o2)cc1 (stereo not given) — higher, 101%
- COC(=O)Nc1ccc(S(=O)(=O)N2CCN(c3ccc(F)cc3)CC2)cc1 — higher, 97.1%
- O=C(Nc1ccc(O)cc1)C1CCCN1S(=O)(=O)c1ccc(F)cc1 (stereo not given) — higher, 97.3%
- CCc1ccc(C=NC23CN4CN(CN(C4)C2)C3)s1 — higher, 105%
- Cc1nnc(SCC(=O)N2c3ccccc3CC2C)s1 (stereo not given) — lower, 92%
- COc1ccccc1S(=O)(=O)n1cc(Cc2ccccc2)c(N)n1 — higher, 104%

With N#Cc1cc2sc3nnc(-c4ccncc4)n3c2cc1C#N the viability was 32.3% (active).
